Test results from PMC10668032, “Altered binding affinity of SIX1-Q177R correlates with enhanced WNT5A and WNT pathway effector expression in Wilms tumor”.
The full ranking holds about 33,000 sequences; the median of “e-score” is about -0.053, and the highest 2% start at about 0.38. The list comes from a sample in which the highest values are over-represented; it also holds similar and randomly drawn sequences.

target: T1, SIX1 homeodomain (reference allele) (human, UniProt Q15475 108-198); test: universal protein binding microarray; Universal all-10-mer PBM (8x60K, AMADID 030236), 300 nM GST-tagged protein, Alexa Fluor 488 anti-GST; buffer, salt, pH and temperature not stated (as in Berger); high values mean tight binding; details: protein: ivt; tags: N-terminal GST; dsDNA, one strand shown
T1 sequence: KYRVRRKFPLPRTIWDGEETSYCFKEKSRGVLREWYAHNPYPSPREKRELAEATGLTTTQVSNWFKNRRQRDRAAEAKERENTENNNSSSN
Method in brief: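 Duplicate protein binding microarrays (universal 'all 10-mer', 8×60K format) were incubated with GST-tagged homeodomains at 300 nM final concentration. Binding was quantified as 8-mer E-scores with the Universal PBM Analysis Suite.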

Point of comparison: AGTATTAC, binding signal 0.188 ± 0.0763 E-score. Against it:
- CATAATCC — higher, 0.3 ± 0.0272 E-score
- AATTGTAT — within error, 0.162 ± 0.0456 E-score
- CATACCAG — within error, 0.171 ± 0.0153 E-score
- CCATTATA — within error, 0.177 ± 0.0248 E-score
- ATCCAAGA — within error, 0.155 ± 0.0124 E-score
- CAGGGCGA — within error, 0.216 ± 0.0603 E-score
- CAATCCGC — higher, 0.29 ± 0.0084 E-score
- CTATCCGA — higher, 0.33 ± 0.00993 E-score
- ATATCCGG — higher, 0.4206 ± 0.00416 E-score
- ATCTCCGA — within error, 0.258 ± 0.0265 E-score
- AAATCCGG — within error, 0.244 ± 0.0271 E-score
- CTATCCGC — higher, 0.3601 ± 0.000778 E-score
- ACATCCGG — within error, 0.174 ± 0.064 E-score
- GAATCCGA — the same, 0.188 ± 0.0166 E-score
- GCATCCGA — within error, 0.203 ± 0.0461 E-score
- ATATCCGC — higher, 0.43 ± 0.0222 E-score
- ATATCCGA — higher, 0.429 ± 0.0108 E-score
- GTATCCGA — higher, 0.426 ± 0.0105 E-score
- ATCGAAGA — within error, 0.293 ± 0.0315 E-score
- GCCAATAC — within error, 0.16 ± 0.00361 E-score
- TCAGCTCA — within error, 0.162 ± 0.0286 E-score
- ACTATCTG — within error, 0.178 ± 0.0443 E-score
- GATCGCAA — within error, 0.242 ± 0.0198 E-score
- GATCGTGA — within error, 0.229 ± 0.0511 E-score
- ATCACTAA — within error, 0.166 ± 0.051 E-score
- ATCGTAGA — within error, 0.193 ± 0.0118 E-score
- GGTGTACA — higher, 0.306 ± 0.0258 E-score
- CATACATG — within error, 0.154 ± 0.0235 E-score
- ATCCGCGA — within error, 0.259 ± 0.011 E-score
- AAGAGATA — within error, 0.235 ± 0.141 E-score
- GAGTGAGA — within error, 0.234 ± 0.0134 E-score
- CAGTGATA — higher, 0.417 ± 0.0231 E-score
- TAGTGATA — higher, 0.415 ± 0.0394 E-score
- TAGTGTGA — within error, 0.184 ± 0.00834 E-score
- GAGTGATA — higher, 0.447 ± 0.0268 E-score
- ACGTGATA — higher, 0.344 ± 0.0436 E-score
- GAGAGATA — higher, 0.323 ± 0.0528 E-score
- AAGTGATA — higher, 0.397 ± 0.0754 E-score
- CAGTGAGA — within error, 0.16 ± 0.032 E-score
- TAGTGAGA — within error, 0.203 ± 0.0506 E-score
- ATACTTCG — within error, 0.304 ± 0.058 E-score
- GACAATCC — within error, 0.18 ± 0.0145 E-score
- ATCAACAA — within error, 0.222 ± 0.0259 E-score
- CATATGAC — within error, 0.166 ± 0.0391 E-score
- ATACATCG — within error, 0.238 ± 0.0407 E-score
- ACTTACCG — within error, 0.152 ± 0.00235 E-score
- TATATTGA — within error, 0.258 ± 0.0428 E-score
- GTGTCGGA — higher, 0.322 ± 0.041 E-score
- GGATGGGA — within error, 0.195 ± 0.0444 E-score
- CAGATTGA — within error, 0.219 ± 0.0123 E-score
- AAGTGATC — higher, 0.391 ± 0.00486 E-score
- ACGTGATC — within error, 0.302 ± 0.0538 E-score
- CCGTGATC — higher, 0.364 ± 0.0193 E-score
- AATTGATC — higher, 0.291 ± 0.0151 E-score
- CCGTGATA — higher, 0.348 ± 0.0248 E-score
- GAGTGATC — higher, 0.336 ± 0.0148 E-score
- CAGTGATC — higher, 0.382 ± 0.0157 E-score
- GCGTGATA — higher, 0.437 ± 0.0364 E-score
- GATCTATA — higher, 0.298 ± 0.0183 E-score
- CCTACACC — within error, 0.163 ± 0.0313 E-score
- CCGTAATA — within error, 0.205 ± 0.0335 E-score
- TACTCGAA — within error, 0.152 ± 0.00667 E-score
- TACACGGA — within error, 0.173 ± 0.0418 E-score
- ACCATCCG — within error, 0.23 ± 0.0704 E-score
- ATACATCC — higher, 0.365 ± 0.0231 E-score
- GATTAATA — within error, 0.301 ± 0.0732 E-score
- ATACGCGG — within error, 0.182 ± 0.0649 E-score
- AGAGGTAT — higher, 0.399 ± 0.0394 E-score
- ACGGGTAT — higher, 0.435 ± 0.0111 E-score
- AAGGGTAA — within error, 0.173 ± 0.0225 E-score
- AACGGTAT — within error, 0.234 ± 0.0543 E-score
- AGGGGTAG — within error, 0.214 ± 0.0325 E-score
- ACAGGTAT — higher, 0.312 ± 0.0224 E-score
- AAGGGTGT — higher, 0.32 ± 0.00631 E-score
- AGGGGTAT — higher, 0.451 ± 0.0124 E-score
- AAGGGTAT — higher, 0.41 ± 0.0209 E-score
- AGGGGTAC — within error, 0.178 ± 0.0933 E-score
- AAAGGTAT — within error, 0.337 ± 0.087 E-score
- CCGGGTAG — within error, 0.162 ± 0.0432 E-score
- CATCCCGA — within error, 0.175 ± 0.0394 E-score
- CGGATTGA — higher, 0.305 ± 0.0268 E-score
- AATGTATA — within error, 0.259 ± 0.0211 E-score
- ACACCTCT — within error, 0.239 ± 0.0609 E-score
- TATCCAAA — higher, 0.297 ± 0.0104 E-score
- GGATTACA — within error, 0.18 ± 0.0206 E-score
- ATCGTCTG — within error, 0.162 ± 0.0451 E-score
- CCGGCATC — within error, 0.201 ± 0.0414 E-score
- AATACTGC — within error, 0.162 ± 0.0355 E-score
- GATACTGA — higher, 0.42285 ± 0.000276 E-score
- AATACTTC — within error, 0.2 ± 0.116 E-score
- GATACTTA — higher, 0.401 ± 0.0667 E-score
- AATACTGT — within error, 0.183 ± 0.00786 E-score
- GACACTGA — within error, 0.161 ± 0.0506 E-score
- TATACTGA — within error, 0.239 ± 0.00916 E-score
- GATACTGC — higher, 0.44524 ± 0.000438 E-score
- AATACTTG — within error, 0.151 ± 0.0521 E-score
- ATCGAGTA — within error, 0.226 ± 0.00853 E-score
- CGAATACA — within error, 0.151 ± 0.0627 E-score
- CCGCCTGA — within error, 0.228 ± 0.0274 E-score
- AACACCAG — within error, 0.164 ± 0.0278 E-score
- ATCGCCCG — within error, 0.198 ± 0.0602 E-score
- ACTCCATC — within error, 0.162 ± 0.00629 E-score
- ATCAGCTG — within error, 0.154 ± 0.0485 E-score
- CCCTCATC — within error, 0.176 ± 0.0843 E-score
- CGACACTC — within error, 0.177 ± 0.0347 E-score
- ATACATAG — within error, 0.177 ± 0.0401 E-score
- ATAGTATG — within error, 0.258 ± 0.00892 E-score
- GTAGTATA — within error, 0.267 ± 0.0665 E-score
- CTAGTATA — within error, 0.242 ± 0.0487 E-score
- ATAGTATC — higher, 0.426 ± 0.0263 E-score
- CTAGTATC — higher, 0.388 ± 0.0365 E-score
- ATAGTATA — within error, 0.29 ± 0.0405 E-score
- CATGTGAG — within error, 0.152 ± 0.0831 E-score
- ATCCAAGC — within error, 0.169 ± 0.0665 E-score
- AGCCGATC — higher, 0.329 ± 0.0103 E-score
- GCGTATCC — higher, 0.369 ± 0.00641 E-score
- ACGTATCG — higher, 0.413 ± 0.0215 E-score
- ACGTATTG — within error, 0.211 ± 0.0377 E-score
- CCGTATAC — higher, 0.36 ± 0.00586 E-score
- CCGTATTC — within error, 0.177 ± 0.00726 E-score
- ACGTATTC — within error, 0.234 ± 0.0548 E-score
- CCGTATCC — higher, 0.438 ± 0.0211 E-score
- ACGTATCT — higher, 0.339 ± 0.0607 E-score
- ACGTATCA — higher, 0.474 ± 0.0189 E-score
- ACGTATAA — within error, 0.268 ± 0.0722 E-score
- ACGTATAG — within error, 0.189 ± 0.0603 E-score
- ACGTATCC — higher, 0.377 ± 0.0283 E-score
- ATCAGTTA — within error, 0.182 ± 0.0174 E-score
- AAGATCGG — within error, 0.174 ± 0.064 E-score
- CGGATTAG — within error, 0.251 ± 0.0088 E-score
- ATTGACAC — higher, 0.3147 ± 0.00157 E-score
- CCCGATCA — higher, 0.347 ± 0.0408 E-score
- ATCAGTGG — within error, 0.261 ± 0.0178 E-score
- GCATATAC — within error, 0.227 ± 0.0131 E-score
- GAATATCC — within error, 0.276 ± 0.0527 E-score
- GCATATCC — higher, 0.391 ± 0.00731 E-score
- CCATATAA — within error, 0.155 ± 0.0479 E-score
- CCATATCA — higher, 0.472 ± 0.0124 E-score
- ACATATTA — within error, 0.161 ± 0.0413 E-score
- TCATATGA — higher, 0.303 ± 0.0253 E-score
- ACATATCA — higher, 0.446 ± 0.0429 E-score
- ACATATGA — within error, 0.166 ± 0.0311 E-score
- CCATATTA — within error, 0.265 ± 0.0697 E-score
- TCATATCA — higher, 0.418 ± 0.0507 E-score
- TAATATCA — within error, 0.34 ± 0.0768 E-score
- AACGCATA — within error, 0.203 ± 0.0681 E-score
- AGAACACC — within error, 0.179 ± 0.0208 E-score
- CCCCGCGA — within error, 0.229 ± 0.018 E-score
- ACCCAGCT — within error, 0.181 ± 0.00331 E-score
- AGCCATCG — within error, 0.173 ± 0.0382 E-score
- TGAAACCA — within error, 0.163 ± 0.0347 E-score
- GCATATTA — within error, 0.249 ± 0.0567 E-score
- GCATATCA — higher, 0.449 ± 0.0321 E-score
- GCATATAA — within error, 0.175 ± 0.0587 E-score
- AATGTGAT — within error, 0.178 ± 0.0316 E-score
- ACTATATA — within error, 0.247 ± 0.0141 E-score
- AACGGTGT — within error, 0.253 ± 0.00261 E-score
- GGTATGGA — within error, 0.252 ± 0.0421 E-score
- GCTATCGA — within error, 0.253 ± 0.0112 E-score
- AGTATTGA — within error, 0.193 ± 0.0395 E-score
- CGAATCGA — within error, 0.182 ± 0.0398 E-score
- CGTATAGA — higher, 0.28 ± 0.00298 E-score
- GGTATTAA — higher, 0.366 ± 0.0749 E-score
- CGTATCGA — higher, 0.3978 ± 0.00377 E-score
- GGTATTGA — higher, 0.3862 ± 0.0022 E-score
- CGTATTGA — within error, 0.23 ± 0.0207 E-score
- GGTATTAC — higher, 0.385 ± 0.0216 E-score
- GGTATCGA — higher, 0.463 ± 0.00936 E-score
- ATACGAAA — within error, 0.226 ± 0.0116 E-score
- ATCCTAAA — within error, 0.184 ± 0.0231 E-score
- ACACCTGG — within error, 0.172 ± 0.0558 E-score
